# Bioassay records: PubChem BioAssay, National Center for Advancing Translational Sciences (NCATS)
# TrxR1 inh: inhibitors of rat thioredoxin reductase 1; Potency, µM (series often up to 114 µM), for the others: at the highest dose activity change, negative = inhibition, usual class: inhibitors; O89049; AID 588453; recombinant rTrxR1, NADPH fluorescence consumption, selenite substrate; 1% of 390,000 active; also: potency is read from the fitted curve at half-maximal effect; nearly all actives have a fitted effect of over 65% in size
# Target sequence (O89049 whole entry, looked up): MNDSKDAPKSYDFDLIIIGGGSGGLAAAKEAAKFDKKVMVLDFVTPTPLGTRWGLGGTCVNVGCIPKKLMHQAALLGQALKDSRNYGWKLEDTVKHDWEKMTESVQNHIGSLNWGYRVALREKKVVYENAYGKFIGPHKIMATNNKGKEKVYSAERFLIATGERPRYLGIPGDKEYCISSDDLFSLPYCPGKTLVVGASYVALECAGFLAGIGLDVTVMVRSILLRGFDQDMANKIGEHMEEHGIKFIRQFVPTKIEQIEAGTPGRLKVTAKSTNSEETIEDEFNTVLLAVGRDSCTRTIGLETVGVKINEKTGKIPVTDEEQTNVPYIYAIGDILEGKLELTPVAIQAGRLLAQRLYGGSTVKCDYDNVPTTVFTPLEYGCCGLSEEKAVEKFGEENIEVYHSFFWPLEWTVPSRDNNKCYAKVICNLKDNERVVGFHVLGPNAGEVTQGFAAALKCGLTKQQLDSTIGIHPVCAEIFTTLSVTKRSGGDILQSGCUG
#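 Rat TrxR1 (90 nM in the dispensed reagent) was pre-reduced with 400 uM NADPH for 5 min at room temperature, then incubated with compound for 15 min. After 400 uM selenite was added, NADPH fluorescence (Ex 340/Em 450 nm) was followed for 8 min.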
# VP16 counter: counter-screen for ROR gamma inhibitors: Gal4-VP16 reporter. Drosophila S2 Gal4-VP16 UAS-luciferase, luminescence, 20 h. Potency, µM (top dose mostly 53.6 µM), for the others: top-dose activity, negative = inhibition, usual class: inhibitors. 3.5% of 310,000 active;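 also: Gal4-VP16 expression switched on by copper sulfate through the metallothionein promoter; potency is read from the fitted curve at half-maximal effect; nearly all actives have a fitted effect of over 50% in size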
# GALK inh: inhibitors of human galactokinase; P51570; Purified GALK, Kinase-Glo residual ATP luminescence; Potency, µM (doses to about 57.5 µM), without a hit: at the top dose activity change, negative = inhibition, most hits filed as inhibitors; 0.007% of 270,000 active; AID 1868; also: potency is read from the fitted curve at half-maximal effect
#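 GALK at 5 nM final was combined with compound, 35 uM ATP and 100 uM galactose in HEPES pH8.0 with MgCl2 and DTT. The reaction ran one hour at room temperature before luminescent ATP detection.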
# TrxR1 substrate: substrates of rat thioredoxin reductase 1. O89049. purified TrxR1 substrate turnover, NADPH consumption readout. Potency, µM (titrated, usually from 114 µM), for inactives: at the top dose activity change, negative = substrate turnover. 0.01% of 390,000 active; also: potency is read from the fitted curve at half-maximal effect; nearly all actives have a fitted effect of over 50% in size
#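 Rat TrxR1, dispensed at 90 nM, was prereduced with 400 uM NADPH (final) for 5 min at ~22 deg C, then incubated with compound 15 min before 400 uM selenite. A first-read NADPH fluorescence drop versus no-compound background flagged substrates.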
# RORg inh: blocks mouse ROR gamma transcriptional activity | Drosophila S2 Gal4-RORgamma UAS-luciferase reporter, 20 h | Potency, µM (titrated, usually from 53.6 µM), inactives show top-dose activity change, negative = inhibition, actives largely listed as inhibitors | 5.4% of 310,000 active | AID 2551; also: potency is read from the fitted curve at half-maximal effect; nearly all actives have a fitted effect of over 60% in size
#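 Schneider cells (Drosophila), stable Gal4 DBD–ROR gamma + UAS-luc; 1 hr cmpd preincubation; Cu2+ induction 700 uM final; 20 hr ambient; luminescence.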
# FBPA coupling cs: inhibits coupling enzyme system, counter-screen for aldolase hits. coupling enzyme system counterscreen, AmpLite Red fluorescence. activity change, negative = inhibition, % at 58.2 µM, hits read low. 0.67% of 290,000 active; in the data active = activity change below about -30%
#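 Fluorescence at 525 nm excitation and 598 nm emission measured inhibition of the coupled detection system without aldolase. Compounds (at 57.5 uM final) were preincubated 10 min at room temperature with coupling enzyme reagent before a 20 min substrate/AmpLite Red step.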
# The depositor's hits bear a star; ? = inconclusive; . = no result given; [ ] = another dose, or the depositor's remark. Compounds with a hit are over-represented: about 5.9% of the library has one in this group of screens. Unless noted, calls follow the shape of the dose curve; as a rule, active = well fitted curve in the direction sought with a large enough effect; inconclusive = small, poorly fitted or top-dose-only effect, or another doubt; inactive = no such curve, though single readings can be large; an effect the other way counts as inactive or inconclusive. % is scaled to controls: 0 for no effect and ±100 for the full control effect.
SMILES,TrxR1 inh,VP16 counter,GALK inh,TrxR1 substrate,RORg inh,FBPA coupling cs
COc1ccc(C(=O)NC(=S)N(C)Cc2ccccc2)cc1Br,17%,0.71µM*,3%,5%,0.4µM*,-1
CCOc1cc2c(cc1OCC)C(CC(=O)OC)N(C(=O)Nc1cc(OC)ccc1OC)CC2 (stereo not given),10%[57.1 µM],.,.,-1%[57.1 µM],.,.
CN(C)c1ccc(C(=C2C=CC(=[N+](C)C)C=C2)c2c(O)c(S(=O)(=O)[O-])cc3cc(S(=O)(=O)O)ccc23)cc1,-12%,8.9µM*,.,-8%,8.9µM*,.
CC(C)Oc1cccc(-c2cc(C(=O)NC(=S)N(C)c3ccccc3C(=O)O)c3ccccc3n2)c1,-9%,?,5%,126%,11µM*,-9
Cc1ccccc1S(=O)(=O)Oc1cccc2c(O)cccc12,22%,?,0%,-2%,7.1µM*,-3
COC(=O)c1ccccc1NC(=O)C1CCN(C(=O)N2CC(C)Oc3ccccc32)CC1 (stereo not given),18%,.,.,10%[11.4 µM],.,.
Cc1ccc(CNS(=O)(=O)c2c(C)[nH]c(C)c2C(=O)N2CCCC2)cc1,10%[57.1 µM],8%,-2%,-13%[57.1 µM],2%,-1
Cc1ccc(NC(=O)Cn2c(=O)n(CCC(C)C)c(=O)c3cccnc32)cc1C,33%,.,.,29%,.,.
COC(=O)[C@H]1[C@H](c2ccccc2)[C@H](C(=O)OC)O[C@H]1c1ccccc1,18%[11.4 µM],.,.,-1%[11.4 µM],.,.
Fc1ccc(/C=N/NC(=S)NCCc2ccccc2)cc1F,4%,8.9µM*,7%,-8%,7.1µM*,0
COc1cc2[nH]c(=S)nc(NCc3cccs3)c2cc1OC,1%[57.1 µM],13µM*,10%,6%[57.1 µM],6.3µM*,1
O=C(COc1ccccc1)NC(=S)N1CCc2ccccc21,-15%[11.4 µM],2.5µM*,-1%,-6%[11.4 µM],1.3µM*,5
CCC(Cc1ccccc1)NS(=O)(=O)c1c(C)nc2sccn2c1=O (stereo not given),2%[57.1 µM],0%,.,12%[57.1 µM],-6%,6
Cc1ccnc(NC(=O)c2cc(-n3cnnc3)ccc2Cl)c1,4%[57.1 µM],-1%,-4%,5%[57.1 µM],6%,1
COC(=O)c1ccc(C(=O)OCc2nc3cc4ccccc4cc3[nH]2)cc1,8%,?,0%,0%,-31%,1
Cc1ccc(/C=N/Nc2nncn2N)cc1,39%,13µM*,-2%,0%,?,2
O=c1c2cc(N3CCOCC3)ccc2[nH]c(=S)n1CCCN1CCCC1,0%,-3%,-1%,10%,6%,0
COCCN(C(=S)Nc1c(C)cc(C)cc1C)C(C)c1cccs1 (stereo not given),2%,2%,0%,-2%,10µM*,1
CN(CCCNC(=O)c1cc2c(=O)n(C)c3ccccc3c2s1)Cc1ccccc1,-7%,.,.,35%,.,.
Fc1ccc(-c2nc3nc4ccccc4nc3n2Cc2ccco2)cc1,?,2%,5%,5%,?,1
O=C1CSC(c2cccc([N+](=O)[O-])c2)N1c1ccccc1F (stereo not given),1%[57.1 µM],-3%,4%,-12%,-2%,3
CCOC(=O)CSc1cc(-c2ccccc2)nc2ncnn12,6%[57.1 µM],11µM*,-2%,-6%[57.1 µM],-75%,0
c1ccc(-c2cn3nc4c(nc3n2)CCCC4)cc1,-22%,?,4%,95%,5µM*,-11
CCOc1ncc(S(=O)(=O)N2CCN(CC)CC2)cc1C(=O)O,20%,2%,6%,5%,-19%,0
O=C(NCC(c1cccs1)N1CCOCC1)c1cc(S(=O)(=O)N2CCOCC2)ccc1Cl (stereo not given),-3%,.,.,7%,.,.
SMILES,TrxR1 inh,VP16 counter,GALK inh,TrxR1 substrate,RORg inh,FBPA coupling cs
CC(=O)c1ccc(C2CC34CNS(=O)(=O)C3CC2O4)cc1 (stereo not given),28µM*,0%,.,-2%,11%,6
C/C(=N\Nc1nc(-c2ccccn2)nc2ccccc12)c1ccc(F)cc1,16%,1.1µM*,-1%,0%,0.13µM*,1
O=C(Nc1cccc(-c2nn[nH]n2)c1)c1cccs1,10%,10µM*,-2%,-2%,7.9µM*,.
CCCC[C@]12Cc3cc(OC)c(OC)cc3C(O1)C1=C(O2)C(=O)c2ccccc2C1=O,.,1%[10 µM],.,.,-19%[10 µM],-36*
C=CCOc1c(Br)cc(CNc2nccs2)cc1OC,-16%,18µM*,0%,-12%,13µM*,-1
C=C1CC[C@@H]2[C@](C)(CO)[C@H](O)CC[C@@]2(C)[C@@H]1/C=C/C1=CCOC1=O,-21%,-3%,0%,5%,-2%,0
O=C(N/N=C/c1cc([N+](=O)[O-])ccc1O)Nc1ccccc1,18%[57.1 µM],22µM*,-1%,3%[57.1 µM],4.5µM*,-2
O=C1/C(=C/Nc2ccc3c(c2)OCO3)CCc2ccccc21,-10%,11µM*,5%,-7%,-71%,-40*
O=C(CCCCCNC(=S)Nc1ccc(Cl)cc1)C[N+](=O)[O-],-13%[57.1 µM],0%,-3%,3%[57.1 µM],-10%,-3
COc1cccc(C=NCCNC(=O)c2nonc2N)c1O,-7%,-18%,-1%,-2%,?,-4
Cc1ccc(S(=O)(=O)N2CCCC2C(=O)NCCc2ccccc2)cc1 (stereo not given),22%[57.1 µM],5%,0%,-17%[57.1 µM],-16%,3
Cc1nc(-c2ccccn2)nc(SCC(=O)c2ccc(F)cc2)c1Cl,8%,?,.,-2%,3.5µM*,2
COc1ccccc1-n1c(-c2ccc(NS(C)(=O)=O)cc2)n[nH]c1=S,-8%,-4%,0%,31%,-34%,1
